Assay results as given in PubChem BioAssay AID1159580 (chemical genetic matrix, 2015).
Where “and” joins values, the source holds several entries; their conditions need not be identical. Identical values can stand only once. Hit rate of the full screen: of about 5,500 compounds, about 2,000 (36%) were called active. Another 18% or so got no clear call; they are omitted. No stated cut-off is given here; in the data, active means normalized growth mostly below about 0.91 (no sharp cut-off); inconclusive means no clear call, values can overlap the other calls; inactive means mostly above about 0.92. Some of the results follow.

Test: chemical genetic growth profiling, strain panel (AID 1159580);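 further: tested at 20 µM; growth read once vehicle control cultures reached saturation at 30 °C; 1 = growth at the plate median or of vehicle wells; lower values mean less growth of the strain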
Settings: S. cerevisiae deletion strains, growth OD

Measured: normalized growth

COC1=CC(C)[C@@H]2C[C@H]3OC(=O)C[C@H]4C(C)=C(OC)C(=O)C([C@@]34C)[C@@]2(C)C1=O (some centres undefined)
inactive: locus YAL021C, strain ccr4, hits give low values 0.997 | locus YAL026C, strain drs2, hits give low values 0.979 | locus YAL030W, strain snc1, hits give low values 0.988 | locus YBL061C, strain skt5, hits give low values 0.987 | locus YBR009C, strain hhf1, hits give low values 0.962 | locus YBR021W, strain FUR4, hits give low values 0.994 | locus YBR023C, strain chs3, hits give low values 0.978 | locus YBR171W, strain sec66, hits give low values 0.977 | locus YBR229C, strain ROT2, hits give low values 1.01 | locus YBR231C, strain swc5, hits give low values 0.988 | locus YBR279W, strain paf1, hits give low values 0.985 | locus YCL011C, strain gbp2, hits give low values 0.977 | locus YCL016C, strain dcc1, hits give low values 0.981 | locus YCL029C, strain bik1, hits give low values 1.02 | locus YCL061C, strain MRC1, hits give low values 0.99 | locus YCL069W, strain vba3, hits give low values 0.981 | locus YCR088W, strain abp1, hits give low values 0.978 | locus YDL005C, strain med2, hits give low values 0.975 | locus YDL035C, strain GPR1, hits give low values 1.01 | locus YDL040C, strain nat1, hits give low values 0.981 | locus YDL074C, strain BRE1, hits give low values 1.03 | locus YDL101C, strain DUN1, hits give low values 1.01 | locus YDL185W, strain tfp1, hits give low values 1.02 | locus YDL192W, strain arf1, hits give low values 1.02 | locus YDR001C, strain nth1, hits give low values 0.976 | locus YDR069C, strain doa4, hits give low values 0.984 | locus YDR101C, strain arx1, hits give low values 1.02 | locus YDR137W, strain rgp1, hits give low values 1 | locus YDR159W, strain sac3, hits give low values 0.988 | locus YDR162C, strain NBP2, hits give low values 1.03 | locus YDR195W, strain ref2 0.966 | locus YDR297W, strain sur2, hits give low values 0.978 | locus YDR318W, strain mcm21, hits give low values 1 | locus YDR334W, strain swr1, hits give low values 0.971 | locus YDR335W, strain msn5, hits give low values 0.986 | locus YDR388W, hits give low values 1 | locus YDR392W, strain spt3, hits give low values 0.88 | locus YDR502C, strain sam2, hits give low values 1.01 | locus YEL003W, strain gim4, hits give low values 0.975 | locus YEL037C, strain rad23, hits give low values 0.972 | locus YEL061C, strain CIN8 (second series), hits give low values 0.965 | locus YEL061C, strain CIN8, hits give low values 1.01 | locus YER015W, strain faa2, hits give low values 0.983 | locus YER016W, strain bim1, hits give low values 0.973 | locus YER110C, hits give low values 1.01 | locus YER111C, strain swi4, hits give low values 0.972 | locus YER155C, strain BEM2 (second series), hits give low values 0.978 | locus YER155C, strain BEM2, hits give low values 1 | locus YER167W, strain BCK2, hits give low values 1.01 | locus YFR010W, strain ubp6, hits give low values 0.98 | locus YGL078C, strain dbp3, hits give low values 1.02 | locus YGL086W, strain mad1, hits give low values 1.02 | locus YGL167C, strain pmr1, hits give low values 0.968 | locus YGL173C, strain kem1, hits give low values 0.973 | locus YGL227W, strain vid30, hits give low values 0.968 | locus YGL240W, strain doc1, hits give low values 0.972 | locus YGL248W, strain PDE1, hits give low values 1.03 | locus YGL253W, strain hxk2, hits give low values 0.983 | locus YGR078C, strain PAC10, hits give low values 1.04 | locus YGR135W, strain pre9, hits give low values 1.02 | locus YGR229C, strain SMI1, hits give low values 1.03 | locus YGR252W, strain gcn5, hits give low values 1.04 | locus YHR013C, strain ard1, hits give low values 0.926 | locus YHR027C, strain rpn1, hits give low values 0.989 | locus YHR030C, strain SLT2, hits give low values 1.01 and 1.04 | locus YHR079C, strain IRE1 (second series), hits give low values 1.01 | locus YHR079C, strain IRE1, hits give low values 1.01 | locus YHR094C, strain hxt1, hits give low values 1.03 | locus YHR129C, strain ARP1, hits give low values 1.01 | locus YHR142W, strain chs7, hits give low values 0.981 | locus YHR200W, strain rpn10, hits give low values 1.01 | locus YIL066C, strain RNR3, hits give low values 1.02 | locus YIL073C, strain SPO22, hits give low values 1.06 | locus YIL125W, strain kgd1, hits give low values 1.01 | locus YIR030C, strain dcg1, hits give low values 1.02 | locus YJL092W, strain hpr5, hits give low values 0.975 | locus YJL095W, strain BCK1 (second series), hits give low values 0.98 | locus YJL095W, strain BCK1, hits give low values 1.05 and 1.02 | locus YJL115W, strain asf1, hits give low values 0.978 | locus YJL129C, strain trk1, hits give low values 0.971 | locus YJL134W, strain LCB3, hits give low values 1.01 | locus YJL154C, strain vps35, hits give low values 0.975 | locus YJL164C, strain tpk1, hits give low values 0.989 | locus YJL166W, strain qcr8, hits give low values 0.987 | locus YJL168C, strain set2, hits give low values 1.01 | locus YJL187C, strain SWE1 (second series), hits give low values 1.03 | locus YJL187C, strain SWE1, hits give low values 0.993 | locus YJR043C, strain POL32, hits give low values 1 | locus YJR066W, strain TOR1, hits give low values 0.993
